The term Inhibition denotes the drop in the measured response relative to a control, in per cent.

Entries with a potency or affinity are not part of this list.

Consider 29 molecules from ChEMBL document CHEMBL4513146, “CO-ADD screening of Karazin Kharkiv National University (Ukraine) compounds”.

One test concerns Klebsiella pneumoniae. The note with it: Concentration 32 ug.mL-1;; ASSAY_TEST Inhibition of Bacterial Growth; detection method Absorption (OD600); MEDIA CAMHB; plate type 384well; NBS; CORNING #3640; time 18 hr.
A further test deals with Candida albicans. The note with it: Concentration 32 ug.mL-1; ASSAY_TEST Inhibition of Fungal Growth; detection method Absorption (OD530).
The subject of another test is Cryptococcus neoformans. The note with it: Concentration 32 ug.mL-1; ASSAY_TEST Inhibition of Fungal Growth; detection method Resazurin; Absorption (OD600-OD570); plate type 384well; NBS; CORNING #3640. (Alamar Blue is a resazurin reagent that responds to reducing activity.)

In the case of `COc1cccc(-n2ccn3c(SCc4ccc(C)cc4)nnc3c2=O)c1`, the Inhibition is given as 12.94% with Klebsiella pneumoniae, 3.44% with Candida albicans and -15.83% in the test with Cryptococcus neoformans.
`O=C(Cn1nc2ccc(-c3ccc(Cl)cc3)nn2c1=O)N1CCN(c2ccccc2F)CC1`: the Inhibition with Klebsiella pneumoniae is 1.3%; with Candida albicans it was 2.81%; with Cryptococcus neoformans, -11.05%.
Regarding `COC(=O)c1cccc(NC(=O)Cn2nc3ccc(-c4ccc(C)c(C)c4)nn3c2=O)c1`, the figures for the Inhibition in the test on Klebsiella pneumoniae, in the test on Candida albicans and in the test with Cryptococcus neoformans were 6.94%, 2% and -13.54%, respectively.
As for `COc1ccc(-c2cc3c4nn(CC(=O)Nc5cc(C)ccc5C)c(=O)n4ccn3n2)cc1`, the Inhibition in the test on Klebsiella pneumoniae is 11.61%; with Candida albicans, 0.97%; with Cryptococcus neoformans, -22.77%.
As for `O=C(CCc1nnc2c(N3CCCCC3)nc3ccccc3n12)NCc1ccc(Cl)cc1`, the figures for the Inhibition in the test on Klebsiella pneumoniae, in the test on Candida albicans and with Cryptococcus neoformans were 14.26%, 2.29% and -23.16%, respectively.
Take `O=S(=O)(c1cccn2cnnc12)N(Cc1cccc(Cl)c1)c1ccc(F)cc1`: the figures for the Inhibition in the test with Klebsiella pneumoniae, with Candida albicans and in the test on Cryptococcus neoformans were 7.99%, -0.14% and -8.04%, respectively.
Turning to `N#CCSc1nnc2c(=O)n(-c3ccccc3)ccn12`, the Inhibition was 18.13% in the test with Klebsiella pneumoniae, 2.9% with Candida albicans and -7.27% in the test on Cryptococcus neoformans.
The like results for `COc1ccc(-c2cc3c4nn(CC(=O)NCc5ccccc5Cl)c(=O)n4ccn3n2)cc1` were, in that order, 14.7%, 1.1% and -29.87%.
`Cc1ccccc1Oc1nccn2c(=O)n(CC(=O)Nc3ccc(C(C)C)cc3)nc12`: the values for the Inhibition in the test with Klebsiella pneumoniae, with Candida albicans and in the test on Cryptococcus neoformans were 6.08%, 37.73% and -9.72%, respectively.
The matching figures for `CCOc1ccc(C(=O)CSc2nnc3c(=O)n(-c4cccc(OC)c4)ccn23)cc1`: 2.62%, 7.56% and -12.78%.
The like results for `O=c1c2sccc2n2c(SCc3cccc(C(F)(F)F)c3)nnc2n1Cc1cccs1` were, in that order, 1.3%, 16.7% and -17.87%.
The matching figures for `CCc1nnc2c(SCC(=O)Nc3ccc(C(C)=O)cc3)nc3ccccc3n12`: 9.87%, 2.43% and -19.53%.
`Cc1ccc(NC(=O)Cn2nc3c4cc(-c5ccc(C)c(C)c5)nn4ccn3c2=O)cc1`: the Inhibition was 12.57% with Klebsiella pneumoniae, 8.44% in the test on Candida albicans and -14.13% with Cryptococcus neoformans.
The matching figures for `O=C(Cn1nc2c(SC3CCCCC3)nccn2c1=O)Nc1cccc(Br)c1`: -4.59%, 26.25% and -20.18%.
As to `Cc1cc(C)c(NC(=O)Cn2nc3c(Sc4ccccc4)nccn3c2=O)c(C)c1`, the Inhibition with Klebsiella pneumoniae was -3.36%; in the test with Candida albicans, 5.92%; with Cryptococcus neoformans, -6.18%.
Turning to `CC(C)c1ccc(NC(=O)Cn2nc3c(N4CCCCC4)nccn3c2=O)cc1`, the figures for the Inhibition in the test with Klebsiella pneumoniae, with Candida albicans and in the test with Cryptococcus neoformans were 10.38%, 4.27% and -12.25%, respectively.
Take `Cc1ccc(NC(=O)Cn2nc3c(Sc4cccc(F)c4)nccn3c2=O)cc1F`: the Inhibition is 11.17% with Klebsiella pneumoniae, 0.17% in the test with Candida albicans and -11.09% with Cryptococcus neoformans.
Regarding `O=C(Cn1nc2c(Sc3cccc(F)c3)nccn2c1=O)Nc1cccc(Br)c1`, the Inhibition is 7.1% in the test on Klebsiella pneumoniae, -0.26% in the test with Candida albicans and -2.48% in the test with Cryptococcus neoformans.
Consider `O=S(=O)(c1ccc2nncn2c1)N(Cc1ccccc1F)c1ccc2c(c1)OCO2`, for which the results for the Inhibition in the test with Klebsiella pneumoniae, in the test on Candida albicans and in the test with Cryptococcus neoformans were 9.89%, 1.66% and -6.91%, respectively.
With `CCc1nnc2ccc(S(=O)(=O)N(Cc3ccccc3)c3ccccc3)cn12`, the Inhibition with Klebsiella pneumoniae is on record as 4.93%; in the test on Candida albicans, 2.38%; in the test with Cryptococcus neoformans it was -7.97%.
With `COc1cccc(-n2ccn3c(SCC(=O)Nc4cc(Cl)ccc4OC)nnc3c2=O)c1`, the results for the Inhibition in the test with Klebsiella pneumoniae, in the test on Candida albicans and in the test on Cryptococcus neoformans were 5.24%, 13.1% and -11.15%, respectively.
For `Cc1ccc(F)cc1NC(=O)CSc1nc2ccccc2n2c(C)nnc12`, the Inhibition is listed as 10% with Klebsiella pneumoniae, 1.14% with Candida albicans and -19.09% with Cryptococcus neoformans.
With `Cc1ccc(NC(=O)CSc2nnc3ccc(C(=O)Nc4cccc(F)c4)cn23)c(C)c1`, the results for the Inhibition with Klebsiella pneumoniae, with Candida albicans and in the test with Cryptococcus neoformans were 2.38%, 9.81% and -2.98%, respectively.
The matching figures for `C=Cc1ccc(CN(c2cccc(F)c2)S(=O)(=O)c2ccc3nnc(C)n3c2)cc1`: 2.09%, 1.51% and -6.84%.
The matching figures for `Cc1ccccc1CN(c1ccc(C(C)C)cc1)S(=O)(=O)c1cccn2cnnc12`: 21.6%, 3.03% and -21.28%.
For the molecule `COc1cccc(Sc2nc3ccccc3n3c(=O)n(CC(=O)Nc4ccc(C)c(C)c4)nc23)c1`, the Inhibition is recorded as 5.05% in the test with Klebsiella pneumoniae, 20.61% in the test on Candida albicans and -4.85% in the test with Cryptococcus neoformans.
As to `Cc1ccc(NC(=O)Cn2nc3c4c5c(sc4ncn3c2=O)CCCC5)c(Cl)c1`, the Inhibition with Klebsiella pneumoniae is reported as 3.19%; in the test with Candida albicans it was 9.32%; in the test on Cryptococcus neoformans, -16.36%.
With `Cc1cc(C)cc(Nc2nc(C)cc3nn(CC(=O)Nc4cc(F)cc(F)c4)c(=O)n23)c1`, the Inhibition in the test with Klebsiella pneumoniae is recorded as 13.54%; with Candida albicans, 4.35%; with Cryptococcus neoformans it was -10.24%.
The matching figures for `Cc1ccc(CNC(=O)Cn2nc3ccc(SCc4ccc(Cl)cc4)nn3c2=O)cc1`: 9.12%, 20.24% and -27.26%.
